# According to PubChem BioAssay (NCATS):
# Records with an inconclusive call do not appear. Entries that show only a call come without a potency. Activity calls are given as the source filed them. Calls come from the whole dose curve.
# Target: Bile acid receptor (Homo sapiens) (UniProt Q96RI1)
# Assay: qHTS assay for small molecule antagonists of farnesoid X receptor signaling (AID 588526)
# Settings: HEK293T FXR-UAS-bla, beta-lactamase ratio, antagonist mode; series mostly up to 76.7 µM
# Description: NIH Chemical Genomics Center [NCGC] U.S. Environmental Protection Agency [EPA] National Institutes of Environmental Health Sciences [NIEHS] National Toxicology Program [NTP] NCGC Assay Overview The farnesoid-X-receptor (FXR), a nuclear hormone receptor is highly expressed in liver, intestine, kidney and adrenal cortex. Natural ligands of FXR are the bile acids (Cholic acid, Chenodeoxy cholic acid etc). It is an important regulator of diverse metabolic pathways, including the bile acid homeostasis, lipid and glucose metabolisms. FXR regulates the expression of target genes by binding either as a monomer or as a heterodimer with RXR (retinoid X receptor). As FXR regulates a large number of target genes involved in bile acid, lipoprotein and glucose metabolisms, it is a potential pharmacological target for bile acid and lipid disorders. Thus screening environmental chemicals on FXR signaling can be used for the studies focused on metabolic syndrome, hepatic and intestinal toxicity etc.
# NCGC Assay Protocol Summary Using a beta-lactamase reporter-gene under control of Farnesoid X receptor (FXR) response element, a cell-based assay [GeneBLAzer FXR-UAS-bla assay developed by Invitrogen] was used to measure FXR ligands signaling. GeneBLAzer FXR-UAS-bla HEK293T cells were used with assay medium containing 10% dialyzed FBS. The assay was performed in clear bottom black Greiner 1536-well plates. Guggulsterone were used in the screen as the positive control. Library compounds were measured for their ability to inhibit the reporter gene activity. Compounds were screened in a titration series in 1536-well format. The fluorescence intensity (405 nm excitation, 460/530 nm emission) was measured using an EnVision plate reader. Data was normalized relative to Chenodeoxycholic acid (50 uM, 100%), and DMSO only wells (basal, 0%). Concentration-response titration points for each compound were fitted to the Hill equation yielding concentrations of half-maximal inhibition (IC50) and maximal response (efficacy) values. qHTS protocol for FXR beta-lactamase assay in antagonist mode [Step] [Parameter] [Value] [Description] 1. Reagent; 5 uL; 5000 cells/well 2. Incubation; 37 C for 5-7 hrs 3. Compounds; 23 nL; 0.59 nM to 92 uM 4. Controls (Guggulsterone, FXR antagonist); 23 nL, - One column of dose response, start 200 uM, 1:2 dilutions in duplicates 5. Agonist (Stimulator); 1uL; Chenodeoxycholic acid at 100 uM and 50 uM final concentrations 6. Incubation; 37 C for 16 hrs 7. Detection reagent; 1 uL of CCF4-dye 8. Incubation; RT for 2 hrs 9. Detection; Fluorescence; Envision plate reader
# Chain of Bile acid receptor (Homo sapiens) (Q96RI1 whole entry, looked up): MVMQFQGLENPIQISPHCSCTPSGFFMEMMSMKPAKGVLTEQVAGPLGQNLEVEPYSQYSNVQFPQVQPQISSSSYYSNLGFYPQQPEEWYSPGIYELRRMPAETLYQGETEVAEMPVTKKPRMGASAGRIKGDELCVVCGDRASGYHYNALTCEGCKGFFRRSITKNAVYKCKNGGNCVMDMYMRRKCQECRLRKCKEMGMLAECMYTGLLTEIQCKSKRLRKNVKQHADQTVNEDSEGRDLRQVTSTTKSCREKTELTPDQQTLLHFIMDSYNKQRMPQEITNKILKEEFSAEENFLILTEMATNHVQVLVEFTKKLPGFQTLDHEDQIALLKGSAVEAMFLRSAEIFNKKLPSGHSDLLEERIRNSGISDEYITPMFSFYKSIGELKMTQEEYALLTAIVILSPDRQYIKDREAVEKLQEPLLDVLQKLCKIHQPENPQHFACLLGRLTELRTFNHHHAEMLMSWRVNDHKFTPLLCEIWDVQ
row,SMILES,Potency
1,Cc1cc(Nc2ccc(O)cc2)ccc1N,inactive
2,c1ccc2c(c1)ccc1cc3c(ccc4ccccc43)cc12,inactive
3,CO[C@H]1/C=C/O[C@@]2(C)Oc3c(C)c(O)c4c(O)c(c5c(c4c3C2=O)NC2(CCN(CC(C)C)CC2)N=5)=NC(=O)/C(C)=C\C=C\[C@H](C)[C@H](O)[C@@H](C)[C@@H](O)[C@@H](C)[C@H](OC(C)=O)[C@@H]1C,inactive
4,C=C(C)c1ccccc1,inactive
5,Cc1cc(C(C)(C)CC(C)(C)C)ccc1OCCOCC[N+](C)(C)Cc1ccccc1,inactive
6,CCCCCC/C(C=O)=C\c1ccccc1,inactive
7,CC1CCC(C(C)C)C(O)C1 (configuration not stated),inactive
8,CC1(C)CCC(C)(C)c2cc(C(=O)Nc3ccc(C(=O)O)cc3)ccc21,inactive
9,Cc1cc(O)c(C(C)(C)C)cc1Sc1cc(C(C)(C)C)c(O)cc1C,22.4 µM (active)
10,Cc1cccc(O)c1C,inactive
11,Cc1ccc(S(=O)(=O)Oc2ccc(N=Nc3ccc(-c4ccc(N=Nc5c(O)ccc6cc(S(=O)(=O)O)cc(S(=O)(=O)O)c56)c(C)c4)cc3C)cc2)cc1,inactive
12,O=C=Nc1ccc(Cc2ccc(N=C=O)cc2)cc1,inactive
